This is a sample that favours compounds with a hit; in the whole collection about 12% have one here.
Sm TGR block – qHTS Assay for the Inhibitors of Schistosoma Mansoni Peroxiredoxins. Schistosoma mansoni thioredoxin glutathione reductase (TGR), Q962Y6. purified TGR, DTNB reduction, TNB absorbance 405 nm. Potency, µM (doses to about 114 µM), for the others: at the highest dose activity change, negative = inhibition, most hits filed as inhibitors. actives 3% (n = 360,000); active means well fitted inhibition curve with a large enough effect; inconclusive means small, poorly fitted or top-dose-only effect; inactive means no such curve, though single readings can be large or run the other way; further: potency means the concentration at half of the fitted maximal effect; on the % scale 0 is the no-effect control and ±100 the full control effect; nearly all actives have a fitted effect of over 60% in size
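Kinetic colorimetric format: TGR-catalysed, NADPH-driven DTNB reduction monitored via TNB absorbance. Enzyme dispensed at 20 nM; compound exposure 15 min at room temperature before reaction start.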
Cycloheximide cs – Cycloheximide Counterscreen for Small Molecule Inhibitors of Shiga Toxin. max response, %. cell reporter, cycloheximide protein synthesis inhibition counterscreen. actives 12% (n = 300,000); in the data active means max response mostly above about 13%, no sharp cut-off; inactive means mostly below about 14%; further: read at 38.3 µM for the half of the compounds with a filed dose; 0% is about no effect
FMDV antiviral – High Throughput Screening for Foot and Mouth Disease Virus Antivirals; actives 1.2% (n = 410,000); AID 1159524, 2015; Potency, µM (titrated, usually from 57.9 µM), inactives show top-dose activity change, negative = inhibition, hits mostly inhibitors; FMDV antiviral cell-based qHTS; calls by dose curve; tested in HEK293T cells; further: read-out not given here; potency means the concentration at half of the fitted maximal effect; on the % scale 0 is the no-effect control and ±100 the full control effect; nearly all actives have a fitted effect of over 45% in size
Shiga inhibitor – A qHTS for Small Molecule Inhibitors of Shiga Toxin | Vero cells, Shiga toxin protein synthesis inhibition reporter | inhibition, % at 38.7 µM | actives 9.2% (n = 290,000) | AID 2315, 2010; in the data active means inhibition mostly above about 28%, no sharp cut-off; inactive means mostly below about 43%; further: 0% is about no effect
* marks the source's active call; other numbers are inactive results; ? = inconclusive; / = no result given; ! = not confirmed by another sample; [ ] = remark or other dose.

SMILES	Sm TGR block	Cycloheximide cs	FMDV antiviral	Shiga inhibitor
CCn1ccc2cc(S(=O)(=O)N3CCCN(C(=O)NCC(=O)OC)CC3)ccc21	-6.1%	/	-1.2%	/
CCC(=O)N1CCN(c2ccc(NC(=O)c3ccc4c(c3)OCCO4)cc2)CC1	6.6%	19.2*	-17.1%	35.6
CCOc1ccc(C(c2c(O)cc(C)n(Cc3ccco3)c2=O)N2CCN(c3ccccc3)CC2)cc1 (stereo not given)	3.55µM*	/	?	/
COc1cccc(C(=O)C2CCCN(Cc3ccon3)C2)c1 (stereo not given)	-8.0%[57.1 µM]	7.3	5.7%	0.9
Cc1ccc(-c2nn(CC(=O)NC3CCCC3)c3c2cnc2ccc(F)cc23)cc1C	2.3%	/	32.8%	/
COc1ccc(-n2c(O)c(Cc3ccccc3)c(=O)n3nc(-c4ccccc4)c(=O)cc23)cc1	-23.6%	11.2*	4.9%	12.9
CC(C)CN(CCNC(=O)CCN1N=C(c2ccccc2)CCC1=O)CC(C)C	10.4%	/	-5.6%	/
COc1ccc(Br)cc1C1C(C(=O)Nc2ccc(C)cc2C)=C(C)Nc2ncnn21 (stereo not given)	-3.3%	/	5.1%	/
C/C(=N\NC(=O)c1ccccc1F)c1cccc(NC(=O)c2ccc(C)cc2)c1	?	33.7*	23.0%	58.3*
Cc1cc(C)cc(-n2c(C)nc3cc(C(=O)NCc4ccc(F)cc4)ccc32)c1	3.6%	/	-20.2%	/
Cc1ccc(C(=O)NC2CCCCNC2=O)cc1 (stereo not given)	2.7%	28.6*	66.5%	93.8*
CC(C)NC[C@H](O)c1ccc(O)c(O)c1	44.7µM*	/	-16.2%	/
NC(=S)Cc1nc2n(n1)Cc1ccccc1-2	2.1%	-2.5	15.2%	-8.7
O=C(Nc1cccc(F)c1)C1CCN(S(=O)(=O)c2cccc3nsnc23)CC1	3.8%	/	-25.4%	/
CC(/C=C\c1ccccc1)=C/C(=O)O	29.0%	6.7	-4.7%	14.9
CC(C)(C)SCCNC(=O)CSc1ccccc1	/	/	56.2%	/
O=C(CN1C(=O)NC2(CCCC2)C1=O)OCc1cc(=O)n2cc(Br)ccc2n1	12.9%	47.6*	-15.1%	67.0*
CCOC(=O)c1sc(NC(=O)c2ccc(C)s2)cc1C	-28.0%	65.1*	37.3%	68.5*
CCCN(CCC)CCNC(=O)Cn1ncc2c([nH]c3ccc(C)cc32)c1=O	25.8%	/	-6.4%	/
CN1CCN(Cc2cc(COCc3ccccc3)c3cccnc3c2O)CC1	25.1µM*	17.0*	-18.8%	10.6
O=C(Cn1cnc2ccccc2c1=O)NCc1ccc2c(c1)OCO2	7.8%	-4.0	23.6%	-16.1
COc1cc(OC)cc(C(=O)NCC2Cc3cccc(-c4nc(C)cnc4C)c3O2)c1 (stereo not given)	/	/	-12.1%	/
CCS(=O)(=O)c1nc(S(=O)(=O)c2ccc(C)cc2)c(NCCCOC)s1	2.0%	/	-1.8%	/
COc1cc(C2CC(c3cccs3)=NN2C(=O)CCl)ccc1OC(F)F (stereo not given)	7.94µM*	14.7	15.8µM*	62.9*
Cc1ccc(NC(=O)c2ccc(OCC3CCCO3)cc2)nc1 (stereo not given)	-5.5%	/	?	/
SMILES	Sm TGR block	Cycloheximide cs	FMDV antiviral	Shiga inhibitor
CCCS(=O)(=O)c1c(S(=O)(=O)CCC)c2ccccn2c1C(=O)OC	28.2µM*	-0.6	-24.3%	-10.9
Cc1cc(NC(=O)C(C)C)n(-c2nc3ccccc3s2)n1	6.1%	31.4*	23.3%	68.6*
CCOC(=O)c1ccc(NC(=O)N2CCN(C(=O)C3CCCO3)CC2)cc1 (stereo not given)	1.4%	1.3	-14.9%	-14.8
CC(=O)N(CCC(c1ccccc1)c1ccco1)Cc1cccs1 (stereo not given)	11.2µM*	-2.2	?	-4.1
O=C(NCc1ccc(F)cc1)c1ccc2c(c1)N(Cc1c(F)cccc1Cl)C(=O)CS2	1.6%	/	?	/
CCn1nccc1C(=O)Nc1cc(Cl)ccc1Cl	-0.6%	-0.8	-12.6%	1.8
Cc1ccc2nc(NC(=O)COC(=O)CSc3nc(C)cc(C)n3)sc2c1	-20.3%	40.5*	53.8%	78.0*
N/C(=N\OC(=O)/C=C/c1ccccc1)c1ccc(Cl)cc1	9.2%	15.5*	16.9%	17.5
C/C(=C\C(=O)c1ccc(Br)cc1)NCc1ccc(C)cc1	6.9%	5.8	?	-6.4
Brc1ccc(Oc2ncc(CN3CCOCC3)s2)cc1	0.0%	33.0*	1.1%	40.7
S=C(Nc1cccnc1)Nc1cccc2cnccc12	44.7µM*	1.3	3.0%	-14.4
CCOc1ccc(NC(=O)c2ccco2)c([N+](=O)[O-])c1	-21.7%	66.4*	34.8%	39.9*
COC(=O)c1sccc1NC(=O)Nc1ccc(C)c(C)c1	-6.2%	41.4*	-42.5%	72.3*
Cc1nc2cc(NC(=O)c3ccc([N+](=O)[O-])s3)ccc2s1	-17.6%	34.3*	10.6%	52.3*
CCOC(=O)c1c(C)[nH]c(C(=O)COC(=O)c2ccc(O)cc2O)c1C	0.0%	18.5*	-20.9%	17.5
Cn1c(COc2ccc(Cl)cc2)nnc1SCc1ncc(-c2ccccc2)o1	22.4µM*	-1.5	?	-18.6
COC(=O)CCSc1cc(NCCOC(C)=O)c([N+](=O)[O-])c2nonc12	-7.8%	-5.2	35.5µM*	4.5
c1nnc(-c2ccc3c(c2)OCO3)o1	-3.3%	7.7	6.7%	20.6
Cc1ccc(NC(=O)CSc2ccc(-c3ccco3)nn2)c(C)c1	28.2µM*	27.3	-11.6%	14.4
C#CCOCCOCCOCCNc1nc(N2CCN(C(=O)CCCCCCCCCCNC(=O)[C@H](CCCCN)n3cc(CCO)nn3)CC2)nc(N2CCN(C(=O)CCCCCCCCCCNC(=O)[C@H](CCCCN)n3cc(C[C@@H](C)CC)nn3)CC2)n1	50.1µM*	/	?	/
CCOC(=O)c1cn2nc(Oc3ccc(C)cc3)ccc2n1	0.8%	43.3*	53.6%	98.3*
Cn1nc(OC(=O)Nc2ccccc2)cc1C(F)(F)F	9.3%	27.9*	/	37.2*
CCOC(=O)c1c(C)[nH]c2cc(Br)c(O)cc12	-0.1%[11.4 µM]	38.1*	24.3%	65.5*
Cc1ccc(C)c(-n2c(-c3ccc(Br)cc3)csc2=NC(=O)c2ccccc2F)c1	16.4%	-1.5	-22.5%	-10.6
CCOC(=O)CCNC(=O)Nc1ccc2nc(C)n(Cc3ccc(Cl)cc3)c(=O)c2c1	-0.3%	-1.0	/	29.9
SMILES	Sm TGR block	Cycloheximide cs	FMDV antiviral	Shiga inhibitor
COc1ccc(OC)c(NC(=O)Cc2c(C)n(C(=O)c3ccc(Cl)cc3)c3ccc(OC)cc23)c1	5.0%	/	?	/
Nc1cc(-c2ccc(Br)cc2)nn1Cc1ccccc1	6.5%	53.6*	-11.1%	91.0*
C=CCNC(=O)c1ccc2c3n(nc2c1)-c1ccccc1CO3	9.5%	27.4*	-18.4%	46.2*
CCc1ccccc1NC(=O)c1cc(S(=O)(=O)N2CCCc3ccccc32)ccc1F	13.9%	/	?	/
COC(=O)c1ccc(C2c3c(oc4ccccc4c3=O)C(=O)N2CCCN2CCOCC2)cc1 (stereo not given)	25.1µM*	-1.5	-12.9%	-7.9
COc1ccc(OC)c(NC(=O)c2ccc(Cl)cc2)c1	/	9.9	10.3%	22.7
COC(=O)c1cc(=O)n(Cc2cccs2)c(=Nc2ccc(F)cc2)s1	-3.3%	-2.2	?	-5.6
CCOc1ccccc1NC(=O)Cn1c(=O)n(Cc2ccco2)c(=O)c2ccc(C(=O)NC3CCCC3)cc21	-10.4%	/	-7.0%	/
N#C/C(=C\c1ccc(N2CCOCC2)o1)C(=O)Nc1ccc(O)cc1	/	31.3*	20.4%	67.6*

Screens as filed in PubChem.
